# Hit rate of the full screen: of about 360,000 compounds, about 2,400 (0.67%) were called active. Only a selection was taken, and actives are over-represented in it overall. Values without a mark were called inactive.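 The calls were made as follows: active = activation above a run cutoff, the mean activation of all tested compounds plus 3 SD (cut at about 14% in these data); inactive = the rest.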
# Molecular target: 5-hydroxytryptamine receptor 2A (Mus musculus) (UniProt P35363)
# Experiment: mouse Htr2a agonists via beta-arrestin recruitment, primary screen, cell-based, luminescence (AID 624169);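 also: 0% = plate median of compound wells and 100% = 30 µM serotonin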
# Conditions: CHO-K1 mHTR2A beta-arrestin complementation, at 7.6 µM, hits give high values, percent of 30 µM serotonin response
# Chain of 5-hydroxytryptamine receptor 2A (Mus musculus) (P35363 whole entry, looked up): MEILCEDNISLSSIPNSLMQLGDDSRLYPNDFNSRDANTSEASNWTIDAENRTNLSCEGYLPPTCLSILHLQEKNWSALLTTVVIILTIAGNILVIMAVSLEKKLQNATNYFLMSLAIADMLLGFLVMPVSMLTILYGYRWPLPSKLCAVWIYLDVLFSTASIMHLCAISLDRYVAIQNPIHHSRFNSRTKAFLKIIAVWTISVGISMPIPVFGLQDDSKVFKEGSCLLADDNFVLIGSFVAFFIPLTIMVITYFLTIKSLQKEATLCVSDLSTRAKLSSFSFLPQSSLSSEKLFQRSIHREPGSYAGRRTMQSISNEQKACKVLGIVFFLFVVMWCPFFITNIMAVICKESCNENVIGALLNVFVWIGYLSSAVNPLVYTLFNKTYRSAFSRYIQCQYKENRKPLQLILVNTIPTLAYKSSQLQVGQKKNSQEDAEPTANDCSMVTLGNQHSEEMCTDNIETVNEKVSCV
row,SMILES,activation
1,Cc1ccc2cc(CCNC(=O)c3ccc4c(c3)OCO4)c(=O)[nH]c2c1,5.29%
2,Cc1cccc(-n2c(Cc3cc(=O)[nH]c(=O)[nH]3)nnc2SCC(=O)Nc2cccc(C(F)(F)F)c2)c1,3.15%
3,COc1ccccc1Nc1nnc(SC(C)C(=O)NC2CC2)s1 (stereo unspecified),14.8% (active)
4,COC(=O)c1ccc(CSc2nnc(NC(C)C)s2)cc1,16% (active)
5,CC[C@@H](C)[C@H](NC(=O)CCc1c(C)c2cc3c4c(oc3c(C)c2oc1=O)CCCC4)C(=O)O,6.8%
6,COc1ccc(-c2nnc3n2CCCCC3)cc1,-2.42%
7,OC(COc1ccc(F)cc1Cl)CN1CCc2ccccc2C1 (stereo unspecified),-18.7%
8,Cc1cc(OCCN2CCCC2)cc(C(C)C)c1,-5.99%
9,Cc1ccc(C(=O)NC2CC(C)(C)NC(C)(C)C2)c(C)c1,3.41%
10,N#Cc1c(NC(=O)CCCl)sc2c1CCCCC2,20% (active)
11,CC1=NCCN1S(=O)(=O)c1cccc([N+](=O)[O-])c1,-2.76%
12,CC(C)(C)Oc1ccccc1Nc1nc(NCCO)nc(N2CCCC2)n1,23.9% (active)
13,Cc1ccc2cc(CN(c3ccc(C)c(C)c3)S(C)(=O)=O)c(=O)[nH]c2c1,-0.92%
14,Cc1ccc(C(=O)N2CCN(C3CCCCC3)CC2)s1,7.15%
15,CCOC(=O)c1cccc(NC(=O)CN(c2ccc(C)cc2)S(=O)(=O)c2c(C)noc2C)c1,4.56%
16,O=C(NCCCN1CCCCCC1)C1CC(=O)N(C2CCCC2)C1 (stereo unspecified),2.65%
17,CCC(C)c1ccc(O)c(/C=N/O)c1 (stereo unspecified),-3.25%
18,CC1(C)CC(=O)C=C(c2ccccc2CO)C1=O,3.89%
19,COc1ccc(/C(=N\O)c2nccc3cc(OC)c(OC)cc23)cc1OC,24.7% (active)
20,O=C(Oc1ccc2c(c1)CCC2)N1CCOCC1,-4.84%
21,COc1ccc(NC(=O)C(NC(C)=O)C(=O)NCc2ccccc2Cl)cc1 (stereo unspecified),-1.72%
22,COc1ccc(Cn2c(=O)sc3ccccc32)cc1OC,8.35%
23,COC(=O)c1ccc(-c2c(-c3ccccc3)ncc3cc(OC)c(OC)cc23)cc1,6.54%
24,Cc1ccc(NS(=O)(=O)c2cccs2)cc1S(=O)(=O)N1CCCCCC1,-1.7%
25,Cc1ccc(Cc2c(C)nc3nc(SCC(=O)NCCN4CCOCC4)nn3c2C)cc1,-7.66%
26,CC(=O)OC(C(=O)NCCc1ccccc1)c1cccnc1 (stereo unspecified),3.53%
